# Experimental data reported in article PMC7862700, “An all-to-all approach to the identification of sequence-specific readers for epigenetic DNA modifications on cytosine”.
# How the values were obtained:
# Experiment in all cases: DAPPL (digital affinity profiling via proximity ligation, sequencing); 10 mM Tris-HCl pH 7.5, 50 mM NaCl, 1 mM DTT, 4% glycerol, room temperature, 30 min; GST-TFs on glutathione beads, 16-mer random dsDNA library, 0.1% formaldehyde crosslink after washing; high values mean tight binding
# [1] = molecular target: T1, FEV (Homo sapiens, UniProt Q99581 1-238); conditions: protein: recombinant; tags: N-terminal GST; dsDNA, one strand shown
# T1 sequence: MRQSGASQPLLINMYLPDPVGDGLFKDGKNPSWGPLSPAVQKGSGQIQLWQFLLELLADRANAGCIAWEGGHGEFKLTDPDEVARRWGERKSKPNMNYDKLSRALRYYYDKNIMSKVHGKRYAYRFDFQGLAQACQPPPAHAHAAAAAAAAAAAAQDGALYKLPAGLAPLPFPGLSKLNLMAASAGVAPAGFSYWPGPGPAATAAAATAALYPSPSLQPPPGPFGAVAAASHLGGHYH
# In short: (§1)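 Yeast served to express human transcription factors as GST fusions, which were then captured on glutathione beads and labelled with DNA barcodes. Pooled with a tag-only sample, they were incubated with 200 nmole of a 16-mer random double-stranded DNA library for 30 min at room temperature in Tris/NaCl/DTT/glycerol buffer, washed, crosslinked with 0.1% formaldehyde, ligated by proximity, amplified by PCR and sequenced. Dividing each hexamer's read frequency for a factor by its frequency for the tag-only sample gives the binding signal.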
# [2] = molecular target: ETV5 (Homo sapiens, UniProt P41161 1-510); conditions: protein: recombinant; tags: N-terminal GST; dsDNA, one strand shown
# ETV5, sequence (P41161 whole entry): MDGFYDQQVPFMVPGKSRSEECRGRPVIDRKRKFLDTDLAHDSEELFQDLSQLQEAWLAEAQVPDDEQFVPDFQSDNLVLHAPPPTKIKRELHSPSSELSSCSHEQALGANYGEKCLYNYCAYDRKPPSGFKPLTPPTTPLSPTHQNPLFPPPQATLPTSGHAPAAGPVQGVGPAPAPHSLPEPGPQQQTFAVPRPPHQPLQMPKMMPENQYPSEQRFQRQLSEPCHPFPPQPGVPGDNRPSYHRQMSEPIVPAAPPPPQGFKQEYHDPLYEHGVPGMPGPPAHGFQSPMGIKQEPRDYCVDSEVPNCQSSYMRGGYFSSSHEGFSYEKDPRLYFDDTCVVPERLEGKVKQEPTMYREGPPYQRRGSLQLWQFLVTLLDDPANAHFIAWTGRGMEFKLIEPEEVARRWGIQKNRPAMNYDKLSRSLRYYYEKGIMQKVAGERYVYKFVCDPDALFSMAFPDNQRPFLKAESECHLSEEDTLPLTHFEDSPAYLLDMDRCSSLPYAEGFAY
# In short: as §1
# [3] = molecular target: HSF1 (Homo sapiens, UniProt Q00613 1-529); conditions: protein: recombinant; tags: N-terminal GST; chain copies: 3; dsDNA, one strand shown
# HSF1, sequence (Q00613 whole entry): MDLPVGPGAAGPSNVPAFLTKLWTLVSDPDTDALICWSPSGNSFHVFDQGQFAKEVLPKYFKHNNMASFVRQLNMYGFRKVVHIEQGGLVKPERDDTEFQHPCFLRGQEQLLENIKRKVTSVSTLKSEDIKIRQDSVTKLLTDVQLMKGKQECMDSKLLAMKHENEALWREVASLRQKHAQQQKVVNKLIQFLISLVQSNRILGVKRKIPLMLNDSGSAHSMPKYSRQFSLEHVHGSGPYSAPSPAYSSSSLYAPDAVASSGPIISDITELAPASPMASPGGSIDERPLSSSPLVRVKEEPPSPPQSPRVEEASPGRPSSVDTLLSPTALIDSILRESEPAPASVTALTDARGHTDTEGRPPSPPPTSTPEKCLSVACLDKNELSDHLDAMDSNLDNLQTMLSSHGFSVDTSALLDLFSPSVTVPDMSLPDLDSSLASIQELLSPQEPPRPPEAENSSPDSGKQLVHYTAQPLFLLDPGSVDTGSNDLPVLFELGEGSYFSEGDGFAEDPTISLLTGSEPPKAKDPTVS
# In short: as §1
# [4] = molecular target: T2, SPIC (Homo sapiens, UniProt Q8N5J4 1-248); conditions: protein: recombinant; tags: N-terminal GST; dsDNA, one strand shown
# T2 sequence: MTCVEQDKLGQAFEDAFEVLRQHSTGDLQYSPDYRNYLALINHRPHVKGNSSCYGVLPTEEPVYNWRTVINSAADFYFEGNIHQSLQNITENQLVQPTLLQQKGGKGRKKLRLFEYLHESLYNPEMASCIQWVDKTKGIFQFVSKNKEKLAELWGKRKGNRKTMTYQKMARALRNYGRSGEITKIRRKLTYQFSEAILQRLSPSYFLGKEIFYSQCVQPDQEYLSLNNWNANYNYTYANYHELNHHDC
# In short: as §1
# [5] = molecular target: ELF4 (Homo sapiens, UniProt Q99607 1-663); conditions: protein: recombinant; tags: N-terminal GST; dsDNA, one strand shown
# ELF4, sequence (Q99607 whole entry): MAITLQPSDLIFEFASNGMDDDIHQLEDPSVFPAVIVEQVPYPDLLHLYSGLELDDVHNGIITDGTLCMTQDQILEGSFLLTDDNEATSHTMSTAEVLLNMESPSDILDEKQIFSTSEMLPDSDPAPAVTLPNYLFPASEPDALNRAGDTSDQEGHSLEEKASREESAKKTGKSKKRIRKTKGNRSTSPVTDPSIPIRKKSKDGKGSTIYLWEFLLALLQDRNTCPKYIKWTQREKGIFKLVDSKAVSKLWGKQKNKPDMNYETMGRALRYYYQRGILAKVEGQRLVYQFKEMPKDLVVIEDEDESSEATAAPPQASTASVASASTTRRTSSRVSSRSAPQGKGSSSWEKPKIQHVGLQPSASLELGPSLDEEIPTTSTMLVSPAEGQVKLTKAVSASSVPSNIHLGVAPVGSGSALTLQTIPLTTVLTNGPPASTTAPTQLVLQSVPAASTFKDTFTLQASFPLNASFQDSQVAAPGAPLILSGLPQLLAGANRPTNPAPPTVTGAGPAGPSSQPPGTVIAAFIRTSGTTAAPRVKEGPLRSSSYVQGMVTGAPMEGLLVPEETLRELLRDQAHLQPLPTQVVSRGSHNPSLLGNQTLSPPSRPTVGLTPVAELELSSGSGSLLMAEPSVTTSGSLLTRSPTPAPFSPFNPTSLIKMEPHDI
# In short: as §1
# [6] = molecular target: T3, ELK4 (Homo sapiens, UniProt P28324-2 1-405); conditions: protein: recombinant; tags: N-terminal GST; dsDNA, one strand shown
# T3 sequence: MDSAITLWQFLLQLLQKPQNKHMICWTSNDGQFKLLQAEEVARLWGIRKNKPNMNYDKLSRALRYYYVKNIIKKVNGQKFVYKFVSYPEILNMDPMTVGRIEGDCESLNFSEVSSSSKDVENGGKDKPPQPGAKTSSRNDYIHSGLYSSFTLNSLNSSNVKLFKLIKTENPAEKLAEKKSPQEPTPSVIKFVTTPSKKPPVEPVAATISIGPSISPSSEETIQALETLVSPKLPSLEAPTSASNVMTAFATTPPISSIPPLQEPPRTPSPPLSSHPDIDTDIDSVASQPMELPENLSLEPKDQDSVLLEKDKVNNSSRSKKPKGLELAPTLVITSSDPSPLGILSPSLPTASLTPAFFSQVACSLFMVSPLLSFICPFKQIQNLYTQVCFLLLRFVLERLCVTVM
# In short: as §1
# [7] = molecular target: T4, ETV2 (Homo sapiens, UniProt O00321 1-342); conditions: protein: recombinant; tags: N-terminal GST; dsDNA, one strand shown
# T4 sequence: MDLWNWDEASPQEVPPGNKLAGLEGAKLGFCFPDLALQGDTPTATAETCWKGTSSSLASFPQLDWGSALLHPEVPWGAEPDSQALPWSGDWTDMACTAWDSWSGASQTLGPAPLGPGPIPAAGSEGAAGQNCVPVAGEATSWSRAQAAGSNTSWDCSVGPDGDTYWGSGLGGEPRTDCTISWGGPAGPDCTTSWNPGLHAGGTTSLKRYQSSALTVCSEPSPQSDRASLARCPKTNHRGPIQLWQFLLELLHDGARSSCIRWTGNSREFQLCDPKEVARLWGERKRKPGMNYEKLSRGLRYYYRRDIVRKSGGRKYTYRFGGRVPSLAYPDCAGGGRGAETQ
# In short: as §1
# [8] = molecular target: T5, ELF3 (Homo sapiens, UniProt P78545 1-371); conditions: protein: recombinant; tags: N-terminal GST; dsDNA, one strand shown
# T5 sequence: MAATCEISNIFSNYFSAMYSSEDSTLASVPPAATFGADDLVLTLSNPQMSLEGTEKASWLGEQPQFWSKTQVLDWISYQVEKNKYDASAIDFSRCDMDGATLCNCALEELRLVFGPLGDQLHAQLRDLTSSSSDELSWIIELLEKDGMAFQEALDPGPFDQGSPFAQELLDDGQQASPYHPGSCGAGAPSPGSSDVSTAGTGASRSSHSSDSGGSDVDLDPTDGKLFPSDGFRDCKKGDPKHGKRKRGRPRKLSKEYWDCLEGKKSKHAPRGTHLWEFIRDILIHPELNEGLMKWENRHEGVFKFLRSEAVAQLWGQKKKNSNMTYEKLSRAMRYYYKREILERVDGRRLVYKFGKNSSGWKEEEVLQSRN
# In short: as §1
# [9] = molecular target: CRX (Homo sapiens, UniProt O43186 1-299); conditions: protein: recombinant; tags: N-terminal GST; dsDNA, one strand shown
# CRX, sequence (O43186 whole entry): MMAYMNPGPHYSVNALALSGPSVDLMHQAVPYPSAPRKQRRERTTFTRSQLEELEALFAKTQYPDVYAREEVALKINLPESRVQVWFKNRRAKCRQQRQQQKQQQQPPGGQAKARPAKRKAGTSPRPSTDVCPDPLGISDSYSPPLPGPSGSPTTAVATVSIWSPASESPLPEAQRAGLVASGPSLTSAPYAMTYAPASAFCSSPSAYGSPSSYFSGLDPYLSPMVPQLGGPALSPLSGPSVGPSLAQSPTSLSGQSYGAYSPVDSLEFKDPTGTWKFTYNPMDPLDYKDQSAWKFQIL
# In short: as §1
# [10] = molecular target: ETV1 (Homo sapiens, UniProt P50549 1-477); conditions: protein: recombinant; tags: N-terminal GST; dsDNA, one strand shown
# ETV1, sequence (P50549 whole entry): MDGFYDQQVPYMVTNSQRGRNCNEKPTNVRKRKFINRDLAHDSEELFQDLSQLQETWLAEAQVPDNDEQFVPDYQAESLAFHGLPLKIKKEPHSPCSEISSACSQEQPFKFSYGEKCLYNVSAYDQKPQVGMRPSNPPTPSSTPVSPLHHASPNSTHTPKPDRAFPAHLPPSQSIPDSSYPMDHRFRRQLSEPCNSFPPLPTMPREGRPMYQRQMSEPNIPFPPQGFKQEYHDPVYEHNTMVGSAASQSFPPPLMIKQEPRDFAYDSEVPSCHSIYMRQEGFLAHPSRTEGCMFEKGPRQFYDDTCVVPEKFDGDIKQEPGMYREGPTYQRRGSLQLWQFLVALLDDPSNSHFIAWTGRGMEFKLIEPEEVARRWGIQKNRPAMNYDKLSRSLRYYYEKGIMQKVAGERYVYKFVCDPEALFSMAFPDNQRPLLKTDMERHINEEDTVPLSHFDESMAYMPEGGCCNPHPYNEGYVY
# In short: as §1
# [11] = molecular target: T6, ERF (Homo sapiens, UniProt P50548 1-548); conditions: protein: recombinant; tags: N-terminal GST; dsDNA, one strand shown
# T6 sequence: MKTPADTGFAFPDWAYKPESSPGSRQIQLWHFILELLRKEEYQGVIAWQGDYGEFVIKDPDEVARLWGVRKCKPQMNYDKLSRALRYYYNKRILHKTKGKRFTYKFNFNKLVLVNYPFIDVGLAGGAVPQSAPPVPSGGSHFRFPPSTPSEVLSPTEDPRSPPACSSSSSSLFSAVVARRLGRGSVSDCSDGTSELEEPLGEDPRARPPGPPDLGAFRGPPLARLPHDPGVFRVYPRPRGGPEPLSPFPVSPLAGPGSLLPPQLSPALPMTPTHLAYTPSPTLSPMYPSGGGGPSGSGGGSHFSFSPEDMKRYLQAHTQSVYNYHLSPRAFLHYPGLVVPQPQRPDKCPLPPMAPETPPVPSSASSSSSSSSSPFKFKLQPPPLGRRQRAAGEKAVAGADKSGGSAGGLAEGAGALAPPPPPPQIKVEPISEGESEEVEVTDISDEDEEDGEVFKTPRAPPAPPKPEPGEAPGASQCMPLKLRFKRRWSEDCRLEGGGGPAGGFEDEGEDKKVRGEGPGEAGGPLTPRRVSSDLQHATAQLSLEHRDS
# In short: as §1
# [12] = molecular target: T7, ETV3L (Homo sapiens, UniProt Q6ZN32 1-361); conditions: protein: recombinant; tags: N-terminal GST; dsDNA, one strand shown
# T7 sequence: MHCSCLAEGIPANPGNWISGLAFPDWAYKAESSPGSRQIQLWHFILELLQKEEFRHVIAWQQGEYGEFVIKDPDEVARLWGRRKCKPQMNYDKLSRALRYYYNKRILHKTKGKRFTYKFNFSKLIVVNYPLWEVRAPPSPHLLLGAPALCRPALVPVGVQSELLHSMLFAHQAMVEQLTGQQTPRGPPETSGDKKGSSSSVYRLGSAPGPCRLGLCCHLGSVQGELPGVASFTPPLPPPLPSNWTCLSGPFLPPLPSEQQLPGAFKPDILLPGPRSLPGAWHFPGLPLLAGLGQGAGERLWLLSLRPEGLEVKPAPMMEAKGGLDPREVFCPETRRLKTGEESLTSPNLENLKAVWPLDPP
# In short: as §1
# [13] = molecular target: T8, ETS2 (Homo sapiens, UniProt P15036 1-469); conditions: protein: recombinant; tags: N-terminal GST; dsDNA, one strand shown
# T8 sequence: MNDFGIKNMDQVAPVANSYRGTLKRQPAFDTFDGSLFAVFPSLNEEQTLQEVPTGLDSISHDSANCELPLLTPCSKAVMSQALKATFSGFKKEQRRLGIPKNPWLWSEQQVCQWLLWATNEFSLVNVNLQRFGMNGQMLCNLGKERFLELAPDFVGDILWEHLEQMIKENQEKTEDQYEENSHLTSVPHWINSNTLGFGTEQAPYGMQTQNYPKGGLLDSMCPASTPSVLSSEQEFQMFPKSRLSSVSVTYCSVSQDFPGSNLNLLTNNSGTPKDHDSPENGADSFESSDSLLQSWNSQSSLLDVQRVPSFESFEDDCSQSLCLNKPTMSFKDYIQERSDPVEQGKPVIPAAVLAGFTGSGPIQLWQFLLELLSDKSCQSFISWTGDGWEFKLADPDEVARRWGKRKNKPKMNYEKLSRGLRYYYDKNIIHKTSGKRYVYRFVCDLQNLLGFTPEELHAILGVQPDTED
# In short: as §1
# [14] = molecular target: T9, SPDEF (Homo sapiens, UniProt O95238 1-335); conditions: protein: recombinant; tags: N-terminal GST; dsDNA, one strand shown
# T9 sequence: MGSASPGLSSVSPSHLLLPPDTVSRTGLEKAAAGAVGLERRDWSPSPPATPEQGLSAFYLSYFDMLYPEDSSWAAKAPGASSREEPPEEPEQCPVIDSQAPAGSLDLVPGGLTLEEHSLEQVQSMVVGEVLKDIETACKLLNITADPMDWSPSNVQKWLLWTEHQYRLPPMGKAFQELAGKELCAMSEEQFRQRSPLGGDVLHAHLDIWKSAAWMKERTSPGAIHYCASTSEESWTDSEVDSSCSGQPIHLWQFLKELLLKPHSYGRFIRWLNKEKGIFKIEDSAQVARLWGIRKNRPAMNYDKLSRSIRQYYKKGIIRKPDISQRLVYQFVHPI
# In short: as §1
# [15] = molecular target: T10, ETV7 (Homo sapiens, UniProt Q9Y603 1-341); conditions: protein: recombinant; tags: N-terminal GST; dsDNA, one strand shown
# T10 sequence: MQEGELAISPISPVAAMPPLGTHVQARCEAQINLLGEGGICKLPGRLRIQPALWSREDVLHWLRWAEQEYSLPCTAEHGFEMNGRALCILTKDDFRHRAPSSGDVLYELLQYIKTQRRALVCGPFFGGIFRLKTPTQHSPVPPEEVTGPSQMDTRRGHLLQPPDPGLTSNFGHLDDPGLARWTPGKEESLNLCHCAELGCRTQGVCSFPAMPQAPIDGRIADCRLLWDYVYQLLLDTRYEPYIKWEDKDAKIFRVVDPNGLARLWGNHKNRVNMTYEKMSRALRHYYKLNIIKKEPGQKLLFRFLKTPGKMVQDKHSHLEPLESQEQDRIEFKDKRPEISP
# In short: as §1
# [16] = molecular target: T11, ELF5 (Homo sapiens, UniProt Q9UKW6-2 1-255); conditions: protein: recombinant; tags: N-terminal GST; dsDNA, one strand shown
# T11 sequence: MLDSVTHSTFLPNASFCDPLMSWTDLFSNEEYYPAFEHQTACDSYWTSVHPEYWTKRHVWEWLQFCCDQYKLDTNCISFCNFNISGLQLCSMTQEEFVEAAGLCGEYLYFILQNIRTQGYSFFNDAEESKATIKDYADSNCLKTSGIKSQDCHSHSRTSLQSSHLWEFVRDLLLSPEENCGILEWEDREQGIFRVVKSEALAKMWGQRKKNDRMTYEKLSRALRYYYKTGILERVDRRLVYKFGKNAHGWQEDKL
# In short: as §1
# [17] = molecular target: T12, ETV3 (Homo sapiens, UniProt P41162-2 1-143); conditions: protein: recombinant; tags: N-terminal GST; dsDNA, one strand shown
# T12 sequence: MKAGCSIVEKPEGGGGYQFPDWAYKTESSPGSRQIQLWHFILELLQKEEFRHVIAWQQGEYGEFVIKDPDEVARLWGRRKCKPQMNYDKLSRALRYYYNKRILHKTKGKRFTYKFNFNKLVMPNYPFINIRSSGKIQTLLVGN
# In short: as §1
# [18] = molecular target: ETV6 (Homo sapiens, UniProt P41212 1-452); conditions: protein: recombinant; tags: N-terminal GST; dsDNA, one strand shown
# ETV6, sequence (P41212 whole entry): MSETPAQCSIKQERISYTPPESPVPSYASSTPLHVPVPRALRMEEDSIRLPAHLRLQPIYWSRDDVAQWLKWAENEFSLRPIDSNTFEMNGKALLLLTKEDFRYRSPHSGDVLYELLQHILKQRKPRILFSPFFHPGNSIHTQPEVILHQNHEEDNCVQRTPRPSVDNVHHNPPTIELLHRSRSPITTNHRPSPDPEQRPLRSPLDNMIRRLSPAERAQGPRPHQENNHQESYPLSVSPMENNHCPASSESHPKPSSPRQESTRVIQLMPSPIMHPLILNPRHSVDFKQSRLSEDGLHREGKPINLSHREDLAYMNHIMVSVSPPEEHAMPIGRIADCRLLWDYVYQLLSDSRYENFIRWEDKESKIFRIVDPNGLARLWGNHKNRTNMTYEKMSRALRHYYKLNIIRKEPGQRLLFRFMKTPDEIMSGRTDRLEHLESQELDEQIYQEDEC
# In short: as §1
sequence,measurement,setting,value
TTGTCT,binding signal,[1],"1.24 fold enrichment (6-mer frequency, TF over GST control)"
same,binding signal,[2],"1.29 fold enrichment (6-mer frequency, TF over GST control)"
same,binding signal,[3],"1.14 fold enrichment (6-mer frequency, TF over GST control)"
same,binding signal,[4],"1.3 fold enrichment (6-mer frequency, TF over GST control)"
same,binding signal,[5],"1.18 fold enrichment (6-mer frequency, TF over GST control)"
same,binding signal,[6],"1.22 fold enrichment (6-mer frequency, TF over GST control)"
same,binding signal,[7],"1.27 fold enrichment (6-mer frequency, TF over GST control)"
same,binding signal,[8],"1.34 fold enrichment (6-mer frequency, TF over GST control)"
same,binding signal,[9],"1.15 fold enrichment (6-mer frequency, TF over GST control)"
same,binding signal,[10],"1.2 fold enrichment (6-mer frequency, TF over GST control)"
same,binding signal,[11],"1.16 fold enrichment (6-mer frequency, TF over GST control)"
same,binding signal,[12],"1.18 fold enrichment (6-mer frequency, TF over GST control)"
same,binding signal,[13],"1.22 fold enrichment (6-mer frequency, TF over GST control)"
same,binding signal,[14],"1.22 fold enrichment (6-mer frequency, TF over GST control)"
same,binding signal,[15],"1.33 fold enrichment (6-mer frequency, TF over GST control)"
same,binding signal,[16],"1.26 fold enrichment (6-mer frequency, TF over GST control)"
same,binding signal,[17],"1.23 fold enrichment (6-mer frequency, TF over GST control)"
same,binding signal,[18],"1.13 fold enrichment (6-mer frequency, TF over GST control)"
